A selection: hits, their analogues and other compounds. The true share with any hit is near 1.2%.
C-LANA FP – inhibitors of KSHV LANA C-terminal domain DNA binding; inhibition, % at 9 µM; 340,000 compounds, 0.078% hits; MBP-C-LANA/FAM-LBS DNA binding, fluorescence polarization; AID 504423;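 active = highest replicate inhibition at or above 60% at 9 µM, even if other replicates fall short; inactive = all replicates below 60% inhibition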;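 note: 0% = neutral control wells and 100% = 4 µM acridine orange control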
eLon inh – E. coli protease La inhibition | P0A9M0 | purified E. coli Lon protease, fluorescence polarization | inhibition, % at 7.94 µM | 360,000 compounds, 0.42% hits | AID 602123; in the data active = inhibition above about 13%, passing the limit was not always enough;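 note: 0% = enzyme with probe and DMSO and 100% = no enzyme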
MEX-5 binding – C. elegans MEX-5 TCR-2 RNA binding activity; 300,000 compounds, 0.38% hits; MEX-5/FITC-TCR2 RNA binding, fluorescence polarization; stronger effect = lower value; AID 1832; activity score (negative = inhibition of binding), % at 10 µM; Q9XUB2;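 active = inhibition past about -25% in most replicates, and total fluorescence under double the plate's negative control median, limit read from the data; inconclusive = replicates evenly split on the limit, or fluorescence at least double controls; inactive = too little inhibition in most replicates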;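 note: 0% = DMSO and -100% = 5 µM competing unlabeled TCR2 RNA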
Bcl-xL primary – blocks human Bcl-xL binding to Bim BH3 peptide. 320,000 compounds, 0.7% hits. Q07817. GST-Bcl-xL / FITC-Bim BH3 peptide fluorescence polarization. inhibition, % at 10.9 µM;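 active = inhibition above the mean of all tested compounds plus 3 SD, cutoff set per campaign, cut at about 30% in these data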;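 note: 0% = DMSO wells and 100% = unlabeled Bim-BH3 peptide competitor; inhibitors lower millipolarization by displacing the labeled peptide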
Target sequence (Q07817 whole entry, looked up): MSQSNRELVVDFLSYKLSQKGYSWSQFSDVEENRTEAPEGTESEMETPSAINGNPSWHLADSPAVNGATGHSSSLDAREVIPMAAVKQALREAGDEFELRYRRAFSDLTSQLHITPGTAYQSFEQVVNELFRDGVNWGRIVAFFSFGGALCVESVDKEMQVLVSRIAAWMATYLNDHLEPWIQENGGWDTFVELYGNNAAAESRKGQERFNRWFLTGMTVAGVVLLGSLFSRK
GLD-1 RNA inh – GLD-1-TGE RNA interaction inhibition (C. elegans) | purified GLD-1 + fluorescein TGE RNA, fluorescence polarization | inhibition, % at 5.96 µM | 320,000 compounds, 0.44% hits | AID 2280;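 active = percent inhibition above a per-plate cutoff, the plate mean of test compounds plus 3 SD, cut at about 30% in these data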;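 note: 0% = DMSO wells with GLD-1 and probe and 100% = wells lacking GLD-1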
Keap1-Nrf2 PPI – inhibitors of human Keap1-Nrf2 protein-protein interaction | Q14145 | Keap1 Kelch-Nrf2 peptide fluorescence polarization, 1536-well | inhibition, % at 9.4 µM | 340,000 compounds, 0.15% hits | AID 504523; in the data active = inhibition above about 12%; inconclusive = no clear call, values can overlap the other calls; inactive = below about 7.3%;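 note: human Keap1 Kelch domain with fluorescein labeled Nrf2 9mer peptide probe; 0% = neutral control wells and 100% = peptide positive control; higher means more block of Keap1 binding to Nrf2 peptide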
An asterisk follows results filed as active; ? = inconclusive; . = no result shown.

SMILES | C-LANA FP | eLon inh | MEX-5 binding | Bcl-xL primary | GLD-1 RNA inh | Keap1-Nrf2 PPI
COC(=O)CCC(=O)OC1(C)C(=O)C2=CN(Cc3ccco3)C(c3ccc(OC)cc3)=CC2=C(Br)C1=O (stereo not given) | . | . | -37* | 52* | 44* | .
Cc1ccc(C)c(NC(=O)CN(C)C(=O)c2cc3ccccc3oc2=O)c1 | 1 | -6 | . | . | -1 | -3
CC(C)OCCCNC(=O)C(=O)NCCCOC(C)C | -3 | -9 | -1 | 40* | 19 | 0
Cc1ccnc(SCC(=O)c2cc3ccccc3o2)n1 | 74* | 3 | 1 | 2 | -5 | 2
CC1(C)Cc2c(C#N)c(N)sc(=S)c2CS1 | 4 | 9 | -10 | 57* | 47* | -2
Cn1cc(-c2coc3c(C(=O)NCc4cccc(Cl)c4)cccc23)cn1 | . | 10 | . | . | . | .
O=C(c1cccc(S(=O)(=O)Nc2ccc(F)cc2)c1)N1CCCC1 | -1 | -7 | . | 5 | 2 | 2
Nc1nc2c(ncn2[C@@H]2O[C@H](CNS(=O)(=O)C3CC3)[C@@H](O)[C@H]2O)c(=O)[nH]1 | . | -5 | . | . | . | .
Nc1c(C(=O)Nc2nc3ccccc3s2)sc2nc(-c3cccs3)ccc12 | 0 | 10 | -46* | 25 | -5 | -8
COc1ccc(C2=CC(c3sccc3C)n3nnnc3N2)cc1 (stereo not given) | 14 | 0 | -15 | 13 | 3 | 4
COc1ccccc1/C=N/N1C(=O)c2cccc3cccc(c23)C1=O | . | -3 | -3 | 43* | 3 | .
Cc1cccc2cc3c(nc12)-c1ccccc1C3=O | 2 | 5 | 3 | 5 | 1 | -3
COc1ccc(-n2c(O)c(/C=N/Nc3nc(C)cc(C)n3)c3ccccc3c2=O)cc1OC | -1 | 4 | 1 | 8 | -4 | -7
Cc1ccc(-n2c(N)c(C(=O)Nc3c(C)n(C)n(-c4ccccc4)c3=O)c3nc4ccccc4nc32)cc1 | -4 | -4 | 0 | -6 | 6 | -1
CCOc1c2ccc(C(=O)NCc3cc(C(F)(F)F)cc(C(F)(F)F)c3)cc2nn1CCOC | 0 | 3 | 1 | -1 | -2 | 1
O=[N+]([O-])c1cccc(/C=C/c2nc(C=Nc3ccccc3)c(O)o2)c1 | 0 | -9 | -43* | -31 | -14 | 1
Cc1ccc(-c2nc3c(C)cc(Br)cn3c2Cc2ccsc2)cc1 | . | 7 | . | . | . | .
O=C(NCCc1cccnc1)c1cc(COc2ccc(F)cc2Cl)on1 | -2 | -12 | -2 | 5 | -9 | -2
CCOC(=O)C(=O)c1c(C)cc2ccccn12 | 0 | 2 | . | . | . | -5
CCN1CCC(NCCc2ccc(F)cc2)CC1 | -2 | -1 | 0 | 2 | -3 | -1
CC1CCCCC12NC(=O)N(Cn1nnc3ccccc3c1=O)C2=O (stereo not given) | -1 | -8 | 0 | 0 | 31* | 1
CN1CCc2c(sc(N)c2C(N)=O)C1 | 2 | -7 | -14 | 60* | 7 | -4
COc1cccc(C2=CC(c3ccc(C)cc3)n3ncnc3N2)c1 (stereo not given) | . | . | 4 | 55* | 57* | .
COc1ccccc1N1CCN(Cc2cc(=O)n3ccsc3n2)CC1 | 2 | 4 | -5 | 1 | 8 | -5
O=c1c(O)cccc2cc(O)c(O)c(O)c12 | 82* | 15 | -37* | 86* | 22 | -5
COc1ncc(-c2ccc(N3C(c4ccsc4)=Cc4ccc(F)cc4C3CC(C)=O)cc2)cn1 (stereo not given) | . | -8 | . | . | . | .
CCN1CCc2c(sc(N)c2C(N)=O)C1 | 12 | 2 | -21 | 61* | 23 | -6
Nc1cccc2c1C(=O)N(C(=O)c1ccc(Cl)c(S(=O)(=O)N3CCCCCC3)c1)C2=O | 0 | 8 | 0 | 37* | 26 | -10
O=C1CCC/C1=c1\s/c(=C\c2cccnc2)c(=O)n1-c1ccccc1 | 9 | -9 | -26* | -3 | 3 | 7
Cc1ccc(S(=O)(=O)Nc2nc3ccccc3nc2NCc2ccco2)cc1 | 15 | 38* | 2 | 40* | 25 | 4

Compound activity from PubChem BioAssay.
